# Screening data deposited in PubChem by National Center for Advancing Translational Sciences (NCATS).
# This is a sample that favours compounds with a hit; in the whole collection about 13% have one here.
# Marburg entry inh: qHTS for inhibitors of binding or entry into cells for Marburg Virus; Marburg virus pseudotyped entry inhibition, cell reporter; Potency, µM (series often up to 37.8 µM), without a hit: at the highest dose activity change, negative = inhibition, usual class: inhibitors; hit rate 1.8% among 300,000; AID 540276, 2011; calls by dose curve; tested in HEK293 cells; also: potency is read from the fitted curve at half-maximal effect; % is scaled to controls: 0 for no effect and ±100 for the full control effect
# Lassa entry inh: qHTS for Inhibitors of binding or entry into cells for Lassa Virus. Lassa virus pseudotype entry inhibition, cell reporter. Potency, µM (highest dose often 37.9 µM), for inactives: at the highest dose activity change, negative = inhibition, usual class: inhibitors. hit rate 1.2% among 300,000. AID 540256, 2011; calls by dose curve; tested in HEK293 cells; also: potency is read from the fitted curve at half-maximal effect; % is scaled to controls: 0 for no effect and ±100 for the full control effect; nearly all actives have a fitted effect of over 50% in size
# FMDV inh: High Throughput Screening for Foot and Mouth Disease Virus Antivirals. Potency, µM (titrated, usually from 57.9 µM), inactives show at the highest dose activity change, negative = inhibition, actives largely listed as inhibitors. FMDV antiviral cell-based qHTS. hit rate 1.2% among 410,000. AID 1159524, 2015; calls by dose curve; tested in HEK293T cells; also: read-out not given here; potency is read from the fitted curve at half-maximal effect; % is scaled to controls: 0 for no effect and ±100 for the full control effect; nearly all actives have a fitted effect of over 45% in size
# Shiga inhibitor: A qHTS for Small Molecule Inhibitors of Shiga Toxin; hit rate 9.2% among 290,000; Vero cells, Shiga toxin protein synthesis inhibition reporter; inhibition, % at 38.7 µM; AID 2315, 2010; in the data active = inhibition mostly above about 28%, no sharp cut-off; inactive = mostly below about 43%; also: 0% is about no effect
# HCV inhibitor: qHTS Assay for Inhibitors of Hepatitis C Virus (HCV). Potency, µM (titrated, usually from 41.8 µM), for inactives: at the top dose activity change, negative = inhibition, hits mostly inhibitors. Huh7.5.1 HCVcc-Cre infection, luciferase reporter, 44 h. hit rate 3.4% among 340,000; active = well fitted inhibition curve with a large enough effect; inconclusive = small, poorly fitted or top-dose-only effect, or another doubt; inactive = no such curve, though single readings can be large or run the other way; also: potency is read from the fitted curve at half-maximal effect; % is scaled to controls: 0 for no effect and ±100 for the full control effect
#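 Infectious HCVcc-Cre (~0.5 moi) was added to cells just after compound, with cells seeded 4 h earlier at 1,000 per well. Luciferase activity after 44 h culture reported infection; substrate was incubated 15 min at room temperature before reading.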
# CHX counter: Cycloheximide Counterscreen for Small Molecule Inhibitors of Shiga Toxin. hit rate 12% among 300,000. max response, %. cell reporter, cycloheximide protein synthesis inhibition counterscreen. AID 2314, 2010; in the data active = max response mostly above about 13%, no sharp cut-off; inactive = mostly below about 14%; also: read at 38.3 µM for the half of the compounds with a filed dose; 0% is about no effect
# The depositor's hits bear a star; ? = inconclusive; · = no result shown; + = active, no number; [ ] = dose if it differs, or a comment.
SMILES,Marburg entry inh,Lassa entry inh,FMDV inh,Shiga inhibitor,HCV inhibitor,CHX counter
O=C(Nc1ccccc1F)Nc1ccccc1Br,·,·,16%,68*,7%,25*
Cc1nnc(SCc2nnc(-c3cccs3)o2)s1,8%,?,45%,35,34%,37*
Cc1cc(N/N=C/c2ccc(O)cc2O)nc(-c2ccccc2O)n1,?,?,0%,+,?,59*
O=C(O)c1cccc(Nc2ccncc2[N+](=O)[O-])c1,-12%[46.1 µM],-2%[46.1 µM],-9%,-4,18%,3
C/C(=N\Nc1nc2ccccc2nc1C)c1ccccc1O,4%[46.1 µM],-15%,3%,16,-16%,12
N#C/C(=C\c1ccc(OCc2ccc(Br)cc2)cc1)C(=O)Nc1cccc(C(=O)O)c1,?,?,3%,95*,9%,23*
COc1cccc(COC(=O)Nc2ccccc2F)c1,?,?,17%,117*,-5%,29*
O=C(Nc1ccc(Cl)cc1Cl)c1ccc2c(=O)n3c(nc2c1)CCC3,?,?,-1%,·,-21%,·
N#CC(C#N)=Cc1ccccc1OCc1ccccc1,·,·,·,23,·,43*
CC(C)(C)n1nc2c(c1NC(=O)COc1ccc(Cl)cc1)CSC2,?,-1%,·,-20,?,-3
CSc1ccccc1NC(=O)Nc1ccc(Cl)cc1,?,?,0%,83,-23%,55*
CCOc1cc(/C=C(\C#N)C(=O)Nc2cccc(C(=O)O)c2)cc(Br)c1OC(=O)c1ccc(OC)cc1,5%[46.1 µM],?,-71%,31*,9%,11
Cc1cccc(C)c1N1C(=O)CC(N2CCN(S(=O)(=O)c3ccccc3F)CC2)C1=O (stereo unspecified),·,·,-10%,·,5%,·
CCOC(=O)c1ccc(-c2ccc(C3Nc4ccccc4C(=O)N3O)o2)cc1 (stereo unspecified),?,?,?,144.8*,?,33.0*
Cc1cc(Nc2cccc(Cl)c2)nc(-c2ccccc2O)n1,?,9%[46.1 µM],?,3,?,-5
O=C(Nc1ccccc1F)Nc1ccccc1N1CCCCC1,-17%,?,?,11,14µM*,10.0*
COC(=O)Nc1nnc(COc2ccccc2)s1,-9%[46.1 µM],-5%,8%,-3,8%,-2
COc1ccc(-c2nnc3c4ccccc4c(C)nn23)cc1S(=O)(=O)N1CCN(CCO)CC1,-16%,0%,12%,-3,?,-1
COc1ccc(-c2c(C(C)=O)c(C)n(C)c2C)cc1,-4%,?,?,6,6%,-3
COc1ccc(Cl)cc1NC(=O)Nc1ccccc1SC,·,·,-1%,24,?,8
Cc1ccc(C)c(NC(=O)c2cc(S(=O)(=O)N3CCN(c4cccc(Cl)c4)CC3)ccc2F)c1,·,3%[46.1 µM],29%,·,·,·
O=C(CCc1ccco1)CCc1ccco1,2%,-22%,-19%,·,-3%,·
COc1ccc(C(=O)NCc2ccc(C(=O)O)o2)cc1,12%[46.1 µM],-12%[46.1 µM],4%,-3,12%,-3
Cc1nnc(SCSc2nnc(C)s2)s1,-16%,2%,-12%,10,12%,-4
CCCC(=O)N1CCCC1(C)C(=O)Nc1ccc(C)c(C)c1 (stereo unspecified),·,·,-11%,·,·,·
SMILES,Marburg entry inh,Lassa entry inh,FMDV inh,Shiga inhibitor,HCV inhibitor,CHX counter
CCOc1cc(/C=C(\C#N)C(=O)Nc2cccc(C(=O)O)c2)ccc1OCc1ccccc1Cl,8%[46.1 µM],10%[46.1 µM],?,16,9%,10
COc1ccc(NC(=O)Nc2ccccc2F)c([N+](=O)[O-])c1,·,·,7%,69*,-3%,26*
Cc1cc2nc(N3C(=O)CNC3=S)sc2cc1C,?,?,-65%,20,26%,23*
O=C(Nc1ccc2[nH]c(=S)sc2c1)Nc1ccccc1F,·,·,47%,70*,-19%,70*
Cc1ccc(S(=O)(=O)c2nc(C(C)(C)C)oc2N2CCOCC2)cc1,-13%,-11%,-9%,-2,-1%,-2
Cc1ccc(S(=O)(=O)/C(C#N)=C/c2ccccc2OCc2ccccc2)cc1,?,?,12%,-6,21%,8
CCN(C(=O)c1sc2nc3n(c(=O)c2c1C)CCCCC3)c1ccc(OC)cc1,·,27%[46.1 µM],-18%,·,·,·
C/C(=N\Nc1cc(C)nc(-c2ccccc2O)n1)c1ccccc1O,·,·,-21%,5,11µM*,9
CCOc1ccc2nc(N3C(=O)CNC3=S)sc2c1,?,?,-55%,46*,5%,35*
COc1cc(/C=C(\C#N)C(=O)Nc2cccc(C(=O)O)c2)ccc1OCc1ccc(F)cc1,?,0%,20%,61*,6%,25*
COC(=O)c1ccc(NC(=O)Nc2ccccc2F)cc1,?,?,-1%,115*,?,40*
Cc1cc(N/N=C\c2ccccc2)nc(-c2ccccc2O)n1,-2%,5%,-20%,83*,?,84*
CNc1nnc(-c2ccc(N(C)C)cc2)s1,?,?,·,19,10%,18*
Cc1nnc(SCc2ccccc2CSc2nnc(C)s2)s1,?,-4%,-19%,-10,2%,49*
Cc1cc(N/N=C/c2ccccc2O)nc(-c2ccccc2O)n1,17%,18%,13%,46*,?,25*
Cc1cccc(C)c1OCc1cc(C(=O)N2CCN(Cc3nccn3C)CC2)no1,·,·,6%,21,-11%,12
COc1ccc(NC(=O)Nc2ccccc2F)c(C)c1,-10%[46.1 µM],6%,26%,52,-10%,19*
COc1ccc(C(=O)NC(=S)Nc2cccnc2)cc1OC,?,-3%,12%,4,-7%,24
COC(=O)c1ccc(NC(=O)Nc2ccccc2C)cc1,?,22%,23%,73*,?,23*
COC(=O)c1ccc(COc2ccccc2/C=C(\C#N)C(=O)Nc2ccc(C)cc2)cc1,?,7%,38%,99*,32%,87*
Cc1ccc2c(c1)N(CC(=O)OC(CC(C)C)C(=O)NC1CCCC1)C(=O)CO2 (stereo unspecified),-28%,-33%[14.3 µM],-22%,-6,·,0
CCCOc1ccccc1/C=C(\C#N)C(=O)Nc1cccc(C)n1,4%,4%,48%,29*,?,14*
COc1ccc(NC(=O)Nc2ccccc2F)cc1Cl,?,?,34%,99*,-11%,32*
O=C(CSc1ccc(-c2ccc(-n3cccn3)cc2)nn1)Nc1ccccc1F,-10%,-21%,-5%,·,0%,·
O=C(Nc1ccc(F)cc1)Nc1cccnc1Cl,?,?,17%,58*,-22%,35*
O=C(OCN1C(=O)c2ccccc2C1=O)c1ccc(Cl)nc1,-3%[46.1 µM],21%,?,-14,7%,-3
CCCn1c(SCC(=O)NC(C)C23CC4CC(CC(C4)C2)C3)n[nH]c1=O (stereo unspecified),-2%,14%,-21%,29,15%,9
CCCc1c(NC(=O)Nc2ccc(F)cc2)cnn1-c1ccccc1,·,·,5%,45*,-19%,23*
COc1ccnc(CSC(N)=Nc2ccccc2C(F)(F)F)c1,2%,10%,-8%,22*,12%,15
